# Source: PubChem (National Center for Advancing Translational Sciences (NCATS))
# Only a selection was taken, and hits are over-represented in it overall.
# NS1 function inh: influenza NS1 inhibition; 0.4% of 270,000 active; Potency, µM (highest dose often 46.1 µM), for the others: at the top dose activity, positive = more growth; calls by dose curve; also: actives are rising curves; nearly all actives have a fitted effect of over 50% in size
#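 Growth recovery, yeast-based: influenza A NS1 expressed in S. cerevisiae causes slow growth, and suppressors are detected by OD600. The parent strain without NS1 is used as positive control.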
# Cruzain Triton: blocks cruzain activity in presence of Triton detergent; Potency, µM, inactives show max response, negative = inhibition, actives largely listed as inhibitors; P25779; purified cruzain, Z-FR-AMC fluorescence, 0.01% Triton; 0.43% of 200,000 active;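 also: plate controls were neutral wells for no effect and buffer without enzyme for full effect; nearly all actives have a fitted effect of over 40% in size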
# Target sequence (P25779 123-467 limits assumed): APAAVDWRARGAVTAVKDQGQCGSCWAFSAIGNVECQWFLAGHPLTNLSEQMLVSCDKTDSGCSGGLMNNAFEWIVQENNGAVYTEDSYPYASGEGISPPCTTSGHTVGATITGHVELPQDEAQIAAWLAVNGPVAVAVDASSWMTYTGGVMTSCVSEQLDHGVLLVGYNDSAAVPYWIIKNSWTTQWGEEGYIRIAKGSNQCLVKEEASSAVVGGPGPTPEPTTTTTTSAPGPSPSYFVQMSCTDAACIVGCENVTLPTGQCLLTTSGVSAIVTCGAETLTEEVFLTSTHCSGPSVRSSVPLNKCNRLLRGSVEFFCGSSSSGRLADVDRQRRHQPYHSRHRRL
#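 15 min RT preincubation of 1.5 nM cruzain with compound, then 2 uM Z-FR-AMC added; kinetic AMC fluorescence, 60 s delta. Triton X-100 0.01%, pH 5.5.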
# Cruzain inh noDet: cruzain (T. cruzi) inhibition without detergent | P25779 | purified cruzain, Z-FR-AMC fluorescence, no detergent | Potency, µM, for inactives: max response, negative = inhibition, most hits filed as inhibitors | 2.3% of 200,000 active | AID 1476;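 also: plate controls were enzyme without inhibitor for no effect and buffer without enzyme for full effect; nearly all actives have a fitted effect of over 40% in size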
#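 Detergent-free condition (0.00005% Triton X-100) in acetate buffer pH 5.5 with DTT. 1.5 nM enzyme and compound were pre-mixed 15 min, then 2 uM Z-FR-AMC substrate added; reaction progress from fluorescence change between first and third reads (60 s).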
# * = called active by the depositor; ? = inconclusive; . = not tested or not shown. Unless noted, calls follow the shape of the dose curve; as a rule, active = well fitted curve in the direction sought with a large enough effect; inconclusive = small, poorly fitted or top-dose-only effect, or another doubt; inactive = no such curve, though single readings can be large; an effect the other way counts as inactive or inconclusive. Potency is read from the fitted curve at half-maximal effect.
SMILES,NS1 function inh,Cruzain Triton,Cruzain inh noDet
COc1ccc(-c2noc(CC(=O)Nc3cc(OC)ccc3OC)n2)cc1,.,-5.7%,3.98µM*
CCOc1ccc(N=c2oc3cc(O)ccc3cc2C(=O)NCC2CCCO2)cc1 (stereo not given),1.0%,2.2%,6.31µM*
CCn1c(CC(=O)Nc2ccc(C)c(Cl)c2)nnc1SCc1ccc(Cl)c(Cl)c1,17.2%,5.1%,12.6µM*
CCc1cccc(NC(=O)c2ccc(CN3C(=O)C(C)=C(c4ccc(OC)cc4)S3(=O)=O)cc2)c1,.,-7.1%,25.1µM*
CCCCCCC(=O)Nc1nc(C)c(-c2csc(Nc3cc(Cl)ccc3C)n2)s1,?,3.2%,10µM*
CCOc1ccccc1C(=O)OCC(=O)Nc1ncc(C(F)(F)F)cc1Cl,-3.5%,0.2%,-2.5%
Cc1cccc(N)c1C,.,1.6%,7.0%
CC1(C)C(=O)C(c2ccccc2)=C2CN3C(=O)N(CCc4ccccc4)C(=O)C3(Cc3ccccc3)C=C21 (stereo not given),.,1.7%,7.2%
COC(=O)c1cccc(Cn2c(Cl)c(/C=N/Nc3ccccc3C)sc2=O)c1,-5.0%,-8.6%,12.6µM*
COC(=O)c1c(-c2cccs2)csc1NC(=O)COc1ccc(C)cc1,.,0.2%,-16.6%
O=C(CSc1nc(C2CC2)nc2ccccc12)N1c2ccccc2Sc2ccccc21,11.7%,-5.2%,25.1µM*
CCN(CC)CCn1c(-c2ccccc2)nc2c(NCCO)nc(C)nc21,.,2.8%,-1.4%
C[C@@H](C(=O)Nc1ccc2ccccc2c1)[C@@H]1C[C@@]1(C)[C@@H](NS(=O)(=O)c1ccccc1)c1ccccc1,.,-0.8%,?
O=C(O)CCN1C(=O)/C(=C/c2cn(-c3ccccc3)nc2-c2cccs2)SC1=S,-0.3%,.,.
Cc1ccc2nc(-c3ccc(NC(=O)COC(=O)c4cncc(Br)c4)cc3)sc2c1,3.6%,-2.4%,6.31µM*
CCCCCCCCCCCCCCCCOCC(CO)OC(C)=O (stereo not given),.,4.3%,-0.9%
CCOc1ccc(CCNC(=O)C2CCN(c3nnc(-n4cccc4)s3)CC2)cc1OCC,9.3%,-5.4%,13.8%
O=C(c1ccco1)N1CCC2(CCCN(c3ccncc3)C2)CC1,.,-0.4%,-5.3%
Cc1ccccc1N/N=C/c1sc(=O)n(Cc2cccc(C(=O)O)c2)c1Cl,-2.6%,.,.
CCN(N=O)C(N)=O,.,5.6%,-5.7%
O=C1OC2(c3cc(Br)c(O)c(Br)c3Oc3c2cc(Br)c(O)c3Br)c2c(Cl)c(Cl)c(Cl)c(Cl)c21,.,15.8µM*,?
Cc1cc(C)cc(-n2c(O)c(C=Nc3ccc(N4CCOCC4)cc3)c(=O)[nH]c2=S)c1,21.2%,-4.2%,?
Cc1cccc(Cn2cc(C(=O)Nc3ccc(F)c(C(F)(F)F)c3)ccc2=O)c1,.,-10.3%,14.1%
O=C1CCCC=C1[C@@H](O)CCOC(c1ccccc1)(c1ccccc1)c1ccccc1,.,-0.2%,1.7%
CCCCC/C=C\C/C=C\C/C=C\C=C\C(=O)CCCC(=O)O,.,7.0%,-2.6%
SMILES,NS1 function inh,Cruzain Triton,Cruzain inh noDet
CC1=CC(=O)C=C(C)C1=NOC(=O)/C=C\c1ccccc1,4.3%,-4.0%,-1.3%
O=C(NCCc1ccccc1)c1cc(-c2ccccc2)nc2n[nH]c(-c3ccccc3)c12,.,-4.9%,?
Cc1[nH][nH]c(=O)c1C(c1c(C)[nH][nH]c1=O)c1cn(C)c2ccccc12,1.1%,.,.
CC(C)c1ccc(OCC(=O)NCC(c2ccc(Cl)cc2)N2CCOCC2)cc1 (stereo not given),.,-10.3%,?
COCCNC(=O)c1c(NC(=O)c2cc(=O)c3cc(C)cc(C)c3o2)sc2c1CCCC2,.,-1.5%,0.1%
Cc1cccc2cc(C#N)c(SCC(=O)N3CC(=O)Nc4ccccc43)nc12,4.8%,-3.5%,25.1µM*
COC(=O)c1ccc(C(NC(=O)OCc2ccccc2)/C(F)=C/[C@@H](C)C(=O)NCc2ccc(-c3ccccc3)cc2)cc1 (stereo not given in full),7.6%,2.1%,10µM*
CCc1ccc(NC(=O)CN(c2ccc(C)cc2)S(=O)(=O)c2cccs2)cc1,.,-5.1%,-15.4%
CN1[C@@H]2CC(OC(=O)[C@@H](CO)c3ccccc3)C[C@@H]1[C@H]1O[C@H]12 (stereo not given in full),-2.6%,-4.6%,16.3%
Cc1ccc(-c2nnc(Nc3cccc(Cl)c3)c3ccccc23)cc1S(=O)(=O)N1CCOCC1,.,-2.8%,3.0%
CCOc1ccc(NC(=O)/C(C#N)=C/c2ccc(N3CCCC3)c(C)c2)cc1,14.5%,-7.0%,10µM*
O=C(/C=C/c1ccc(Cl)c([N+](=O)[O-])c1)Nc1ccc(NC(=O)c2ccco2)cc1,2.2%,2.9%,?
COC(=O)c1sccc1S(=O)(=O)N(CC(=O)Nc1cccc(C)c1C)c1ccc(C)c(C)c1,.,-4.8%,1.5%
COc1ccc(/C=C(\C#N)C(=O)Nc2cc(S(=O)(=O)N3CCOCC3)ccc2N2CCCC2)cc1,?,-17.1%,?
Cc1ccc(C(=O)/C=C/c2cn(CC(O)CN3CCc4ccccc43)c3ccccc23)cc1 (stereo not given),.,-4.2%,10µM*
O=C(Cc1cccc2ccccc12)Nc1nnc(-c2cccc([N+](=O)[O-])c2)s1,12.3%,0.2%,25.1µM*
Oc1ccc(N=C/C=C/c2ccc(Br)cc2)cc1-c1nc2ccccc2s1,17.4%,-14.1%,31.6µM*
Cc1ccc2c(c1)C(=O)[C@@]1(O)CCN(c3ccccc3)C1=N2,.,-3.1%,4.9%
COc1ccccc1-c1cncnc1NCCNC(C)=O,.,3.8%,-5.7%
COC(=O)c1c(-c2cccs2)csc1NC(=O)COc1ccc(C(C)(C)C)cc1,.,-4.3%,25.1µM*
Cc1ccc(C2CC(=O)Oc3cc(C)c(Cl)cc32)cc1 (stereo not given),.,-2.2%,-0.4%
O=C(COC(=O)C(Cc1c[nH]c2ccccc12)NC(=O)c1ccc(Cl)cc1)c1ccc(Cl)cc1 (stereo not given),.,-2.3%,?
COc1ccc(C)cc1NC(=O)Cn1c(=O)n(Cc2nc(C)no2)c(=O)c2ccccc21,.,-3.4%,15.9%
Cc1ccc(C(=O)NC(=S)Nc2ccc(NC(=O)c3cccs3)cc2)cc1[N+](=O)[O-],11.4%,-1.1%,10µM*
Cc1ccc(-n2nc(C)c3c(C)c(CCC(=O)NCc4ccccc4Cl)c(C)nc32)cc1,.,-3.6%,11.3%
SMILES,NS1 function inh,Cruzain Triton,Cruzain inh noDet
COc1cccc(/C=C/c2nc(C#N)c(N3CCCCC3)o2)c1,.,-27.9%,?
COc1ccc(-n2c(C)cc(C(=O)COC(=O)Cc3n[nH]c(=O)c4ccccc34)c2C)cc1,16.9%,-6.2%,?
COc1ccc2c(c1)C(=O)[C@@H](OC(=O)Nc1ccc(C)c(Br)c1)[C@H](c1ccc(OC)c(Br)c1)O2,.,1.3%,25.1µM*
N#CCCS(=O)(=O)c1ccccc1,.,6.6%,4.8%
COc1ccc2c(c1)C(=O)[C@H](OC(=O)Nc1ccc(C)c(Br)c1)[C@@H](c1ccc(OC)c(Br)c1)O2,.,-1.4%,?
Cc1ccc(C)c(CNC(=O)c2ccc3c(c2)nc2n3CCCCC2)c1,.,-4.3%,9.8%
Cc1ccc(NC(=S)N(Cc2cccs2)Cc2cc3cccc(C)c3[nH]c2=O)cc1,11.8%,-3.3%,15.8µM*
O=C(CCN1CCCCC1)c1ccc2c(c1)OCCO2,-81.1%,-14.3%,-25.5%
CCCCC[C@H](O)/C=C/[C@@H]1[C@@H](C/C=C\CCCC(=O)OC)[C@@H](O)C[C@H]1O,-0.5%,25.1µM*,?
